High-throughput results: PubChem, National Center for Advancing Translational Sciences (NCATS)
Compounds with a hit are over-represented: about 1.8% of the library has one in this group of screens.
GLP-1R inv ag: acts as inverse agonist at human GLP-1 receptor | P43220 | HEK293 GLP-1R CRE-luciferase, luminescence, 24 h; GLP-1R form is constitutively active | Potency, µM (top dose mostly 38.3 µM), without a hit: at the top dose activity change, negative = inhibition, actives largely listed as inhibitors | 410,000 compounds, 1.6% hits; also: % is scaled to controls: 0 for no effect and ±100 for the full control effect; nearly all actives have a fitted effect of over 55% in size
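GLP-1R inverse agonism mode: basal reporter luminescence in engineered HEK293 cells measured after one day of compound exposure at 37 deg C, with a 12 min room-temperature detection step.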
PGK inhibitor: inhibitors of T. brucei phosphoglycerate kinase; 380,000 compounds, 0.043% hits; Potency, µM (series often up to 57.5 µM), without a hit: at the top dose activity change, negative = inhibition, hits mostly inhibitors; AID 602233; PGK/GAPDH coupled, Kinase-Glo luminescence, 60 min; P07378; also: % is scaled to controls: 0 for no effect and ±100 for the full control effect; nearly all actives have a fitted effect of over 60% in size
Target sequence (P07378 whole entry, looked up): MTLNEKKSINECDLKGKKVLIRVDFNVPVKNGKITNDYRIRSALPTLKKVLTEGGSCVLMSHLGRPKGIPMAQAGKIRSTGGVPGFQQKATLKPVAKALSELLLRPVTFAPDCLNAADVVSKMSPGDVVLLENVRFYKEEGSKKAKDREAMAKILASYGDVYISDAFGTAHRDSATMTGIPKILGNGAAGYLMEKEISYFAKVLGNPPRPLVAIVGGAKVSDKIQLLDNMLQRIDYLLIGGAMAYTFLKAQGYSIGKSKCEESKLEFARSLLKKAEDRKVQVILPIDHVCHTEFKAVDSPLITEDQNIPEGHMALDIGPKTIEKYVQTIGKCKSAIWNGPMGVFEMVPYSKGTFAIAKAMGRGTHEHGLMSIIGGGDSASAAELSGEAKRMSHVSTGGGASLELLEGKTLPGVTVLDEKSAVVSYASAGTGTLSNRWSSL
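Recombinant glycosomal PGK reaction used 1,3-bisphosphoglycerate generated in-well by GAPDH (100nM final) in 100mM TEA pH 7.6, 5mM MgCl2, 0.01% Tween-20. After 60 minutes at room temperature, ATP was read by Kinase-Glo Plus luminescence end-point.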
GLP1R cytotox: cytotoxicity in counter-screen for GLP-1R inverse agonists; HEK293 cAMP-luciferase reporter cells, luminescence, 24 h; Potency, µM (highest dose often 38.3 µM), inactives show top-dose activity change, negative = inhibition, hits mostly inhibitors; 410,000 compounds, 0.13% hits;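 also: loss of luciferase light is scored as toxicity; % is scaled to controls: 0 for no effect and ±100 for the full control effect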
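A 23 nL compound transfer followed 12 hours of cell culture at 37 deg C; exposure then lasted 24 hr. Luciferase assay detection reagent was dispensed and plates read for luminescence after a 12 min room-temperature wait.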
Tb PFK inh: blocks T. brucei phosphofructokinase | O15648 | T. brucei PFK, ADP-Glo luminescence | Potency, µM (doses to about 57.5 µM), inactives show at the highest dose activity, negative = inhibition, hits mostly inhibitors | 330,000 compounds, 0.17% hits;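 also: 0% = uninhibited 1x PFK enzyme wells and -100% = no-enzyme wells; nearly all actives have a fitted effect of over 60% in size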
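Activity is normalized to no-enzyme wells (full inhibition) and 1.25 nM enzyme wells (no inhibition). Reaction: 0.5 mM F6P, 0.1 mM ATP, 45 min RT, ADP-Glo luminescence; concentration-response curves fitted and classed by quality.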
Pin1 inhibitor: human Pin1 inhibition. Q13526. Pin1 FP peptide displacement, HiFluor488, 10 min. Potency, µM (top dose mostly 115 µM), for inactives: at the top dose activity, negative = inhibition, most hits filed as inhibitors. 390,000 compounds, 0.009% hits; active = well fitted inhibition curve with a large enough effect in the polarisation, with a control signal flat, not every such curve was filed as active; inconclusive = small, poorly fitted or top-dose-only effect, or effect the other way, or a change in a side signal; inactive = no such curve, though single readings can be large or run the other way; the % refers to the polarisation; also: % is scaled to controls: 0 for no effect and ±100 for the full control effect
Target sequence (Q13526 whole entry, looked up): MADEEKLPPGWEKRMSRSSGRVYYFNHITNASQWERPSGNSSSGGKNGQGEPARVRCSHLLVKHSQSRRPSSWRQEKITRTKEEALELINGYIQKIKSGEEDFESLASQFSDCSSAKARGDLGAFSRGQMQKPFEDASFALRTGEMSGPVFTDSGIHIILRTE
GLP-1R agonist: activates the human GLP-1 receptor. P43220. HEK293 GLP-1R CRE-luciferase, luminescence, 4-6 h; cells express a hypersensitive GLP-1R form. Potency, µM (titrated, usually from 45.6 µM), for inactives: top-dose activation, actives largely listed as activators. 380,000 compounds, 0.007% hits; also: % of control where 0% means no effect
* hit, by the source's call; i = inactive; ? = inconclusive; / = no result shown. Unless noted, calls follow the shape of the dose curve; as a rule, active = well fitted curve in the direction sought with a large enough effect; inconclusive = small, poorly fitted or top-dose-only effect, or another doubt; inactive = no such curve, though single readings can be large; an effect the other way counts as inactive or inconclusive. Potency is read from the fitted curve at half-maximal effect.

SMILES	GLP-1R inv ag	PGK inhibitor	GLP1R cytotox	Tb PFK inh	Pin1 inhibitor	GLP-1R agonist
O=C(COC(=O)C1CC2C=CC1C2)NCc1ccco1 (stereo not given)	15%	32µM*	-1%	?	?	-18%
Cc1cccc(N2CCN(C(=O)Cn3ncc4c3-c3cc(C)ccc3OC4)CC2C)c1 (stereo not given)	11µM*	1%	-12%	/	3%	/
CCN(CC)CCCn1c2c(c(SCC(=O)Nc3nc4ccccc4s3)nc1=O)CCC2	?	-6%	?	-7%	-3%	-3%
CSc1ccccc1C(=O)N(C)C(c1ccccc1)c1ccccc1	8.9µM*	i	-3%	1%	20%	5%
CC1Nc2ncnc(N3CCN(c4ccccc4)CC3)c2N(Cc2ccccc2)C1=O (stereo not given)	-11%	-4%	8%	-1%	4%	-6%
CC1CCN(S(=O)(=O)c2ccc3c(c2)N(CC(=O)NCc2ccccc2Cl)C(=O)CS3)CC1	?	-5%	1%	/	7%	/
COc1cccc(CNC(=O)c2cccc(N3CCCS3(=O)=O)c2)c1	8%	0%	-6%	/	-12%	/
S=C(NN=C(c1ccccc1)c1ccccn1)N(Cc1ccccn1)Cc1ccccn1	-11%	-8%	?	/	2%	-10%
COc1ccc(CNC(=O)CC23CC4CC(CC(C4)C2)C3)cc1	?	7%	-18%	-5%	-2%	12%
CC1CCC(C(C)C)C(OCC(O)CNC(C)(C)C)C1 (stereo not given)	11µM*	4%	-15%	-2%	3%	12%
CCOC(=O)c1ccc(N=c2sc(C(=O)OC)cc(=O)n2Cc2ccco2)cc1	4.5µM*	-1%	?	0%	?	7%
CC1(C(=O)NCc2cccc3ccccc23)CCN1Cc1ccccc1OC(F)F (stereo not given)	13µM*	/	-15%	/	/	2%
COc1cccc(CNC(=O)c2oc3c(c2C)-c2nn(Cc4cccc(Cl)c4)cc2CC3)c1	11µM*	8%	12%	/	4%	/
Cc1onc(-c2c(F)cccc2Cl)c1C(=O)OCC(=O)NC(=O)NCC(C)C	13µM*	0%	-3%	5%	-12%	10%
Nc1nc(-c2ccc(NC(=O)c3ccco3)cc2)cs1	7.9µM*	-4%	-5%	6%	9%	5%
NC(=O)CSc1ccc2nnc(-c3ccncc3)n2n1	/	/	/	/	-1%	/
CN1CCN(CCCNC(=O)c2cnn(-c3ccccc3)c2-n2cccc2)CC1	-17%	-2%	3%	/	-1%	/
O=C(Cn1ncc2c([nH]c3ccccc32)c1=O)NCc1cccc(Cl)c1	-25%	1%	7%	/	2%	/
COc1ccc(C2Nc3ccccc3C(=O)N2Cc2ccc(C(F)(F)F)cc2)cc1COc1ccc(NC(C)=O)cc1 (stereo not given)	/	/	/	/	0%	/
CCC1CC=CC2C1C(=O)N(Cc1ccccc1)C2c1cccc([N+](=O)[O-])c1 (stereo not given)	/	/	/	/	6%	/
CCC(O)(CC)C(=O)N(Nc1ccc(C)cc1)c1ccc(C)cc1	8.9µM*	-7%	-1%	5%	0%	8%
COc1ccc(C(O)(C(=O)NNc2ccc(C)cc2)c2cccs2)cc1 (stereo not given)	2.5µM*	-6%	18%	3%	-1%	-5%
CCc1ccc(NC(=O)CSc2nc(=O)n(Cc3ccncc3)c3c2CCC3)cc1	4%	0%	-7%	/	-10%	/
COc1cc(SC)ccc1C(=O)Nc1ccc(Br)cn1	?	0%	2%	-4%	0%	-6%
COc1cc(F)c(S(=O)(=O)N2CCN(S(=O)(=O)c3ccc(N)cc3)CC2)c(F)c1	/	/	/	/	5%	/
SMILES	GLP-1R inv ag	PGK inhibitor	GLP1R cytotox	Tb PFK inh	Pin1 inhibitor	GLP-1R agonist
COc1cc(NC(=O)C2CCCCC2)c(OC)cc1NC(=O)CN1CCCCC1	2.5µM*	-4%	?	0%	1%	16%
COc1cccc2cc(C(=O)NC3CC4CCC3C4)oc12 (stereo not given)	10µM*	i	-8%	-4%	1%	3%
COc1ccc(CNC(=O)CN2CCN(C(c3ccccc3)c3ccccc3)CC2)cc1	13µM*	-16%	-14%	-1%	-3%	17%
CCOc1ccc(NC(=O)c2oc3ccccc3c2NC(=O)Cc2cccs2)cc1	4%	3%	-9%	/	23%	1%
CCOC(=O)c1ccccc1NC(=O)Cn1c(=O)n(CCCC(=O)NCc2ccc3c(c2)OCO3)c(=O)c2ccccc21	6%	i	6%	/	2%	-2%
Cc1ccc(S(=O)(=O)N2CCCCC2)cc1NC(=O)CNC(C)c1ccc(Cl)c(Cl)c1 (stereo not given)	2.8µM*	-9%	-17%	-5%	7%	-5%
CN(C)c1ccc(NC(=O)Cn2c(SCc3ccc(F)cc3)nc3cccnc32)cc1	-11%	10%	-2%	/	0%	/
C[C@H]1CN([C@@H](C)CO)C(=O)Cc2cc(NC(=O)CCC(F)(F)F)ccc2O[C@H]1CN(C)S(C)(=O)=O	22%	-6%	0%	1%	5%	-2%
COc1ccc(N/N=C(\C#N)C(=N)SCc2ccccc2)cc1	0.28µM*	7%	?	-3%	?	13%
CC(=NNC(=S)N1CC2CCC(CC2)C1)c1ccccn1	?	0%	6.3µM*	/	/	-5%
Cc1ccc(NC(=O)C(c2ccc(Cl)cc2Cl)N2CCCC2)cc1 (stereo not given)	10µM*	10%	-7%	4%	6%	-12%
CCCCCCCCN1C(=O)[C@H](CC(=O)NCCCCc2ccccc2)C[C@@]2(C(=O)OCC)CCCC=C12	7.1µM*	/	-3%	/	/	0%
CN(C)c1ccc(NS(=O)(=O)c2cc(Cl)ccc2Cl)cc1	?	-2%	?	1%	9%	0%
CN(C(=O)c1ccc(-c2ccccc2)cc1)C1CCCCC1	10µM*	-1%	1%	/	-2%	19%
CC(=O)Nc1ccc(OCC(=O)N2CCC(Cc3ccccc3)CC2)cc1	13µM*	-2%	-1%	2%	4%	7%
Cc1cc(Br)ccc1OCCNCc1ccccc1	8.9µM*	4%	3%	-9%	-9%	40%
COc1ccc2ccccc2c1CN1CCN(C(=O)c2ccccc2)CC1	10µM*	-3%	-8%	-1%	0%	-3%
COc1ccc(OCC(O)Cn2cnc(-c3ccc(Br)cc3)c2)cc1 (stereo not given)	?	i	11%	-3%	7%	1%
CCN(CC)C(=O)N1c2ccccc2C=Cc2ccccc21	5.6µM*	i	-6%	3%	-3%	1%
CCCCN(CCCC)c1ncnc2nc[nH]c12	4.5µM*	-2%	-8%	0%	-8%	8%
Oc1ccc(-c2nc3ccccc3nc2-c2ccccc2)cc1	4µM*	-3%	-30%	6%	1%	24%
